Compound activity as filed in PubChem BioAssay.
IL-1B inflam inh = qHTS for Inhibitors of Inflammasome Signaling: IL-1-beta AlphaLISA Primary Screen. THP-1 LPS/ATP IL-1B secretion, AlphaLISA, 16 h; hits give low values. activity change, % at 57.5 µM. actives 4.7% (n = 360,000). AID 743279, 2014; in the data active = activity change below about -50%; inconclusive = mostly about -30% to -49%
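Secreted IL-1B measured by AlphaLISA bead assay after 16 h compound exposure of THP-1 cells; compounds (final up to 57.5 uM) added 1 h before LPS (250 ng/mL) and ATP (1.25 mM) stimulation; lower signal means less secretion.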
HT1080 IDH1KD tx = qHTS for induction of synthetic lethality in tumor cells producing 2HG: qHTS for the HT-1080-IDH1KD cell line; HT-1080 IDH1 knockdown viability, ATP luminescence, 48 h; Potency, µM (highest dose often 46.1 µM), inactives show top-dose activity, negative = toxicity, hits mostly cytotoxic; actives 2% (n = 360,000); AID 686971, 2013;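 note: potency is the fitted concentration of half-maximal effect; 0% = DMSO wells and -100% = cell-free medium wells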
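Viability of IDH1-knockdown HT-1080 fibrosarcoma cells was assessed by CellTiter-Glo after 48 h at 37 °C with titrated compound; concentration-effect curves were classified by fit quality and response size.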
TDP1 cell noCPT = qHTS for Inhibitors of human tyrosyl-DNA phosphodiesterase 1 (TDP1): qHTS in cells in absence of CPT; AID 686978, 2013; Potency, µM (titrated, usually from 46.2 µM), for the others: top-dose activity change, negative = growth inhibition, actives largely listed as inhibitors; actives 15% (n = 420,000); DT40 Tdp1-/- hTDP1 cells, no CPT, ATP luminescence, 48 h; note: potency is the fitted concentration of half-maximal effect; nearly all actives have a fitted effect of over 55% in size
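A cellular qHTS used chicken DT40 cells lacking endogenous Tdp1 but carrying stably transfected human TDP1. Compounds were applied without camptothecin, and cell growth kinetics were judged by ATP-dependent luminescence after ≥48 hr.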
HT1080NT lethal = qHTS for induction of synthetic lethality in tumor cells producing 2HG: qHTS for the HT-1080-NT fibrosarcoma cell line; HT-1080-NT fibrosarcoma viability, CellTiter-Glo ATP luminescence, 48 h; Potency, µM (doses to about 46.1 µM), inactives show at the highest dose activity, negative = less viability, usual class: cytotoxic; actives 1.6% (n = 360,000);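 note: NT is the 2HG producing partner of a matched IDH1 knockdown line; potency is the fitted concentration of half-maximal effect; 0% = DMSO-treated cells and -100% = media-only wells without cells; nearly all actives have a fitted effect of over 55% in size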
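A 48-hour cytotoxicity screen used HT-1080-NT cells plated 2 hours before compound delivery. ATP-based CellTiter-Glo luminescence measured viability, normalized to DMSO and no-cell controls.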
TDP1 cell CPT = qHTS for Inhibitors of human tyrosyl-DNA phosphodiesterase 1 (TDP1): qHTS in cells in presence of CPT | actives 12% (n = 420,000) | Potency, µM (series often up to 46.2 µM), without a hit: top-dose activity change, negative = growth inhibition, actives largely listed as inhibitors | chicken DT40 Tdp1-/-;hTDP1 cells + 20 nM CPT, ATP luminescence, 48 h | AID 686979, 2013; note: potency is the fitted concentration of half-maximal effect; nearly all actives have a fitted effect of over 55% in size
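Chicken DT40 Tdp1-/- cells complemented with human TDP1, 400 cells/well, exposed to compounds plus 20 nM camptothecin for at least 48 h at 37 C; viability read as ATP content by CellTiter-Glo luminescence.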
The depositor's hits bear a star; ? = inconclusive; · = no result shown; ! = not confirmed by another sample; [ ] = remark or other dose. Hits are enriched below; roughly 19% of the tested compounds scored in any of these assays. Unless noted, calls come from the whole dose curve; as a rule, active = well fitted curve in the direction sought with a large enough effect; inconclusive = small, poorly fitted or top-dose-only effect, or another doubt; inactive = no such curve, though single readings can be large; an effect the other way counts as inactive or inconclusive. Unless noted, % is set by controls: 0 for no effect and ±100 for the full control effect.

SMILES | IL-1B inflam inh | HT1080 IDH1KD tx | TDP1 cell noCPT | HT1080NT lethal | TDP1 cell CPT
COc1cc(OC)cc(C(=O)OCC(=O)Nc2cccc(S(=O)(=O)NC3=NCCCCC3)c2)c1 | 8 | 6% | 21µM* | 5% | ?
Cc1ccccc1OCC(=O)NCc1ccccc1 | 1 | 13% | 5% | 4% | -1%
O=S(=O)(NCCc1csc2nc(-c3ccccc3)nn12)c1ccc(Cl)s1 | · | · | ? | · | -22%
CCN1CCN(Cc2ccc(NC(=O)c3ccc(C)c(/C=C/c4cnc(Nc5cc(N6CCNCC6)nc(C)n5)cn4)c3)cc2C(F)(F)F)CC1 | -100* | 18µM*! | 15µM* | ? | 3.3µM*
COc1ccc(NC(=O)c2oc3ccccc3c2NC(=O)Cc2ccc(F)cc2)c(OC)c1 | · | · | 8.2µM* | · | 12µM*
COc1ccc(CN(CC(O)COCc2ccccc2)S(=O)(=O)c2ccccc2Br)cc1 (stereo not drawn) | ? | -8% | -18% | -4% | ?
Cc1ccc([C@H]2C[C@H](O)[C@@H](n3cc(-c4ccc(F)cc4)nn3)CN2C(=O)c2cccs2)cc1 | -11 | -23% | 18µM* | ? | ?
Cc1cc2nc(Cl)c(Cl)nc2cc1C | -2 | 2% | 8% | 0% | -7%
N#Cc1nc(-c2ccc(OCc3ccccc3)cc2)oc1N1CCC(C(N)=O)CC1 | 40 | ? | ? | ? | -16%
Cc1ccc(NC(=O)C(Cc2ccccc2)n2cccc2)c(C)c1 (stereo not drawn) | · | · | 15µM* | · | 15µM*
O=C(Nc1ccc(F)cc1)C1CCCN(c2ncnc3c2nc2n3CCCCC2)C1 (stereo not drawn) | · | · | 12µM* | · | 13µM*
CC1(C)CC(=O)c2cc(OCC(=O)NCCCN3CCN(c4ccc(F)cc4)CC3)ccc2O1 | ? | ? | ? | ? | 11µM*
CC[n+]1c(/C=C/c2cc([N+](=O)[O-])ccc2O)ccc2ccccc21 | -15 | -14% | 23µM* | -22% | ?
O=C(CSCc1ccc(F)cc1)N1CCc2c([nH]c3ccccc23)C1c1ccc(F)cc1 (stereo not drawn) | · | · | 18µM* | · | 18µM*
O=C(NCCO[N+](=O)[O-])c1cccnc1 | 17 | 11% | -6% | 34% | 12%
Cc1c(O)nc2ccccn2c1=O | -65* | 5% | -9% | 12% | -27%
Cc1ccc(NS(=O)(=O)c2cccc(C(=O)N3CCCCCC3)c2)cc1 | -3 | -10% | 21µM* | -14% | ?
CCc1ccc(/C=C2/SC(N3CCOCC3)=NC2=O)cc1 | -50* | 7% | ? | 11% | 4%
O=C(O)c1ccc(CN2C[C@@H](CO)O[C@@H](n3cnc4c(NCc5ccc(F)cc5)ncnc43)C2)cc1 | 15 | ? | 2% | 6% | 3%
Cc1cccc(C)c1NC(=O)C(c1ccnc2ccccc12)N1CCN(C)CC1 (stereo not drawn) | 31 | -1% | 18µM* | 2% | ?
COc1ccc([N+](=O)[O-])cc1NS(=O)(=O)c1cc(C(=O)NCc2cccnc2)ccc1Cl | 22 | 8% | -13% | 0% | -7%
CCOC(=O)C1OC1(c1ccccc1)c1ccccc1 (stereo not drawn) | -19 | 0% | ? | -1% | ?
Cc1ccccc1NC(=O)c1sc2nc3c(cc2c1N)CCCC3 | · | · | 3.3µM* | · | ?
Cc1occc1C(=O)N1CCN(c2ccccc2)CC1 | 2 | 5% | 0% | 0% | -24%
CSc1nc2ncc3c(n2n1)CC1c2ccccc2CCN1C3=O (stereo not drawn) | -21 | 4% | ? | 19% | ?
SMILES | IL-1B inflam inh | HT1080 IDH1KD tx | TDP1 cell noCPT | HT1080NT lethal | TDP1 cell CPT
COc1ccccc1CNC(=O)C(NS(=O)(=O)c1cccc2nsnc12)C(C)C (stereo not drawn) | 4 | 2% | 26% | 9% | -9%
CNC(=O)c1nc(C)c(C2(C)CC(c3ccccc3)=NO2)s1 (stereo not drawn) | 10 | 2% | -28% | 9% | -10%
COc1ccc(NC(=O)C2CCN(S(=O)(=O)c3ccc4c(c3)NC(=O)C(C)S4)CC2)cc1 (stereo not drawn) | 44 | ? | ? | ? | ?
COc1ccccc1Oc1cn[nH]c1-c1ccc(O)cc1O | 17 | -9% | 21µM* | -12% | -25%
N#Cc1c(NC(=O)CSc2nc(-c3ccccc3)cc(C(F)(F)F)n2)sc2c1CCC2 | -13 | 12% | ? | 16% | -19%
CCO/N=C1\C(=O)N(c2ccccc2)c2ccccc21 | -51* | 0% | -26% | -2% | 6%
O=C(NCC(Cl)c1ccc2ccccc2c1)c1c(F)cccc1F (stereo not drawn) | -5 | 1% | -4% | -11% | -8%
CCOC(=O)C1=C(c2ccccc2)NC(=O)NC1c1ccc(O)c(Cl)c1 (stereo not drawn) | · | 13µM* | ? | 12µM* | ?
CCCc1ccc(Oc2cc(N3CCOCC3)nc(-c3ccccc3)n2)cc1 | 12 | -12% | ? | -7% | 29µM*
COCCn1c(SCc2nc(N)nc(Nc3ccccc3C)n2)nc2ccccc2c1=O | -9 | 4% | ? | -18% | ?
Cc1cccc(C(=O)Nc2nc(C)c(C(=O)Nc3ccc4c(c3)CCC4)s2)c1 | 3 | ? | ? | 11µM* | 23µM*
COc1ccc(NC(=O)CC2C(=O)N(c3ccc(C)cc3)C(=O)N2Cc2ccc(C)cc2)cc1 (stereo not drawn) | · | · | ? | · | -10%
CCOc1cc(C(=S)N2CCOCC2)ccc1OS(=O)(=O)c1ccc(C)cc1 | -1 | -26% | ? | -24% | -11%
O=C1C(=O)c2ccccc2C([O-])=C1[n+]1ccccc1 | 21 | 0% | 11% | -2% | -27%
CCOc1cc(C2NN=C(c3ccc(C)cc3)S2)ccc1O (stereo not drawn) | -5 | 11% | 5.2µM* | -4% | 6.5µM*
O=C(NCCCN1CCCC1=O)c1cc(=O)c2ccccc2o1 | 5 | 5% | -8% | 10% | 5%
CSc1nnc(Cn2c(=O)sc3ccccc32)n1-c1cccc(Cl)c1 | -3 | -4% | ? | -1%[9.24 µM] | ?
